Data from PubChem BioAssay (Tox21).
Values without a mark were called inactive. Results filed as inconclusive are left out. Entries that show only a call come without a potency. Active and inactive are the calls of the source. The call rests on the fitted dose curve.

Each molecule was assayed against Acetylcholinesterase (Homo sapiens) (UniProt P22303) (assay: Acetylcholinesterase (AChE) small molecule antagonists: colormetric cell-based qHTS assay (AID 1347395; further: nearly all actives have a fitted effect of over 30% in size)). Conditions: SH-SY5Y cells AChE activity, colorimetric (Ellman); series mostly up to 115 µM.
Acetylcholinesterase (Homo sapiens), sequence (P22303 whole entry, looked up): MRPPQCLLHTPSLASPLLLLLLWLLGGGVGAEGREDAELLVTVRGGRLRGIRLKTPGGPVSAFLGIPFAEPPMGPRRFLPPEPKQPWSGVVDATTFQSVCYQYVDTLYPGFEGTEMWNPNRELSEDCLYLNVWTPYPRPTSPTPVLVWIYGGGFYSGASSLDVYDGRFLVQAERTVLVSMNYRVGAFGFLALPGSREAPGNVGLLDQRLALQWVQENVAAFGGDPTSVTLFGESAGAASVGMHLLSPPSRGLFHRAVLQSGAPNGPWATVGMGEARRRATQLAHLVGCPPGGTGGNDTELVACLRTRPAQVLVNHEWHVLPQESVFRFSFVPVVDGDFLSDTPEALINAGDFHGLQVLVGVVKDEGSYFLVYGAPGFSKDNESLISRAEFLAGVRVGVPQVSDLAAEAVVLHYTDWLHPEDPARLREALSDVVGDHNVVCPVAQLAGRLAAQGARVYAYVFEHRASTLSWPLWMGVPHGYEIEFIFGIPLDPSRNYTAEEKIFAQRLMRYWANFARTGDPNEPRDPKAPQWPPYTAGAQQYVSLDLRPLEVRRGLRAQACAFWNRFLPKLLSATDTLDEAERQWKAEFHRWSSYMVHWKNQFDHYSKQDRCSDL
Method in brief: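 SH-SY5Y cells, plated overnight at 37 C, were exposed to compounds for 30 min at 37 C and 5% CO2. Acetylthiocholine plus DTNB was then added, and thiocholine from endogenous AChE was quantified colorimetrically after 90 min at 37 C.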

Compound | Potency | activity, negative = inhibition
CCc1cnc(C(=O)O)c(C(=O)O)c1 | inactive | 
CC(C)CC(C)CC(C)CC(C)COC(=O)c1ccccc1C(=O)OCC(C)CC(C)CC(C)CC(C)C (stereo not given) | inactive | 
CN1C(C)(C)CC(O)CC1(C)C | inactive | 
Oc1cc(O)c2c(c1)O[C@H](c1ccc(O)c(O)c1)[C@H](O)C2 | inactive | 
Cn1c(=O)c2c(ncn2CC2OCCO2)n(C)c1=O | inactive | 
Cc1ncc(CO)c(C=O)c1O | inactive | 
C[N+](C)(C)CC(O)CCl (stereo not given) | inactive | 
Cc1ccc(S(=O)(=O)O)cc1C | inactive | 
O=C1NCN(c2ccccc2)C12CCN(CCCC(c1ccc(F)cc1)c1ccc(F)cc1)CC2 | inactive | 
CC(=O)/C=C/C1C(C)=CCC(C)C1(C)C (stereo not given) | inactive | 
CCCCC(CC)CN=C(N)NC(N)=NCCCCCCN=C(N)NC(N)=NCC(CC)CCCC (stereo not given) | inactive | 
CCCCOC(=O)CC(CC(=O)OCCCC)(OC(C)=O)C(=O)OCCCC | inactive | 
Oc1ccc(Cl)c2cccnc12 | inactive | 
CCCCOCC(C)OCC(C)O (stereo not given) | inactive | 
CCCCCCCCCCCCOCCOCCOCCOCCOCCOCCOCCOCCOCCO | inactive | 
CC(=O)CCC(=O)O | inactive | 
CCCCCCCC/C=C\CCCCCCCCN | inactive | 
CCCCCCCCS(=O)C(C)Cc1ccc2c(c1)OCO2 (stereo not given) | inactive | 
OCCCCl | inactive | 
C(=C(c1ccccc1)c1ccccc1)c1ccccc1 | inactive | 

Compound | Potency | activity, negative = inhibition
Nc1ncnc2c1ncn2[C@@H]1O[C@H](COP(=O)(O)O)[C@@H](O)[C@H]1O | inactive | 
CCN(CC)CCN | inactive | 
N#Cc1ccccc1O | inactive | 
Cc1cc(C)c(C)cc1C | inactive | 
O=C(OCC1(COC(=O)c2cccnc2)CCCC(COC(=O)c2cccnc2)(COC(=O)c2cccnc2)C1O)c1cccnc1 | inactive | 
O=C1CCC(N2C(=O)c3ccccc3C2=O)C(=O)N1 (stereo not given) | inactive | 
CN(C)CCCN(C)C |  | 3.16% [at 10.5 µM]
C#Cc1ccc(-c2ccccc2F)cc1 | inactive | 
NS(=O)(=O)c1cc2c(cc1Cl)NC(C1CC3C=CC1C3)NS2(=O)=O (stereo not given) | inactive | 
CCN(CC)CC1CCCCN1CC(=O)N1c2ccccc2C(=O)Nc2cccnc21 (stereo not given) | inactive | 
Nc1cc(S(=O)(=O)O)cc2cc(S(=O)(=O)O)cc(O)c12 | inactive | 
CC(C)(N)CO | inactive | 
CCCCCCCCC(=O)OCC | inactive | 
COc1ccc(C(=O)CC(=O)c2ccc(C(C)(C)C)cc2)cc1 | inactive | 
CCO[Si](CCCN)(OCC)OCC | inactive | 
CCC[Si](OC)(OC)OC | inactive | 
CCOC(=O)COc1ccc(C)cc1 | inactive | 
CC(CC=O)CCCC(C)(C)O (stereo not given) | inactive | 
CC(C)(O)CCc1ccccc1 | inactive | 
CC(=O)OC[C@H]1O[C@@H](n2ncc(=O)[nH]c2=O)[C@H](OC(C)=O)[C@@H]1OC(C)=O | inactive | 

Each molecule was assayed against Acetylcholinesterase (Homo sapiens) (UniProt P22303) (assay: Acetylcholinesterase (AChE) small molecule antagonists: enzyme-based qHTS assay (AID 1347397; further: nearly all actives have a fitted effect of over 55% in size; further: potency means the concentration at half of the fitted maximal effect)). Conditions: Potency: AChE enzyme activity inhibition; outcome: AChE enzyme activity inhibition; series mostly up to 115 µM.
Method in brief: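 Absorbance-based detection of thiocholine with DTNB served as the read-out. Recombinant human AChE was exposed to compound for 30 min at RT before a 10 min RT incubation with acetylthiocholine.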

Compound | Potency | activity change, negative = inhibition
CCc1cnc(C(=O)O)c(C(=O)O)c1 | inactive | 
CC(C)CC(C)CC(C)CC(C)COC(=O)c1ccccc1C(=O)OCC(C)CC(C)CC(C)CC(C)C (stereo not given) | inactive | 
CN1C(C)(C)CC(O)CC1(C)C | inactive | 
Oc1cc(O)c2c(c1)O[C@H](c1ccc(O)c(O)c1)[C@H](O)C2 | inactive | 
Cn1c(=O)c2c(ncn2CC2OCCO2)n(C)c1=O | inactive | 
Cc1ncc(CO)c(C=O)c1O | inactive | 
C[N+](C)(C)CC(O)CCl (stereo not given) | inactive | 
Cc1ccc(S(=O)(=O)O)cc1C | inactive | 
O=C1NCN(c2ccccc2)C12CCN(CCCC(c1ccc(F)cc1)c1ccc(F)cc1)CC2 | inactive | 
CC(=O)/C=C/C1C(C)=CCC(C)C1(C)C (stereo not given) | inactive | 
CCCCC(CC)CN=C(N)NC(N)=NCCCCCCN=C(N)NC(N)=NCC(CC)CCCC (stereo not given) | 17.4 µM (active) | 
CCCCOC(=O)CC(CC(=O)OCCCC)(OC(C)=O)C(=O)OCCCC | inactive | 
Oc1ccc(Cl)c2cccnc12 | inactive | 
CCCCOCC(C)OCC(C)O (stereo not given) | 57.8 µM (active) | 
CCCCCCCCCCCCOCCOCCOCCOCCOCCOCCOCCOCCOCCO | inactive | 
CC(=O)CCC(=O)O | inactive | 
CCCCCCCC/C=C\CCCCCCCCN | inactive | 
CCCCCCCCS(=O)C(C)Cc1ccc2c(c1)OCO2 (stereo not given) | inactive | 
OCCCCl | inactive | 
C(=C(c1ccccc1)c1ccccc1)c1ccccc1 | inactive | 

Compound | Potency | activity change, negative = inhibition
Nc1ncnc2c1ncn2[C@@H]1O[C@H](COP(=O)(O)O)[C@@H](O)[C@H]1O | inactive | 
CCN(CC)CCN | inactive | 
N#Cc1ccccc1O | inactive | 
Cc1cc(C)c(C)cc1C | inactive | 
O=C(OCC1(COC(=O)c2cccnc2)CCCC(COC(=O)c2cccnc2)(COC(=O)c2cccnc2)C1O)c1cccnc1 | inactive | 
O=C1CCC(N2C(=O)c3ccccc3C2=O)C(=O)N1 (stereo not given) | inactive | 
CN(C)CCCN(C)C |  | 0.096% [at 10.5 µM]
C#Cc1ccc(-c2ccccc2F)cc1 | inactive | 
NS(=O)(=O)c1cc2c(cc1Cl)NC(C1CC3C=CC1C3)NS2(=O)=O (stereo not given) | inactive | 
CCN(CC)CC1CCCCN1CC(=O)N1c2ccccc2C(=O)Nc2cccnc21 (stereo not given) | inactive | 
Nc1cc(S(=O)(=O)O)cc2cc(S(=O)(=O)O)cc(O)c12 | inactive | 
CC(C)(N)CO | inactive | 
CCCCCCCCC(=O)OCC | inactive | 
COc1ccc(C(=O)CC(=O)c2ccc(C(C)(C)C)cc2)cc1 | inactive | 
CCO[Si](CCCN)(OCC)OCC | inactive | 
CCC[Si](OC)(OC)OC | inactive | 
CCOC(=O)COc1ccc(C)cc1 | inactive | 
CC(CC=O)CCCC(C)(C)O (stereo not given) | inactive | 
CC(C)(O)CCc1ccccc1 | inactive | 
CC(=O)OC[C@H]1O[C@@H](n2ncc(=O)[nH]c2=O)[C@H](OC(C)=O)[C@@H]1OC(C)=O | inactive | 
